PubChem BioAssay (NCATS)
Results filed as inconclusive are left out. Calls of active or inactive are those of the source. Unless noted, calls follow the shape of the dose curve; as a rule, active = well fitted curve in the direction sought with a large enough effect; inconclusive = small, poorly fitted or top-dose-only effect, or another doubt; inactive = no such curve, though single readings can be large; an effect the other way counts as inactive or inconclusive.

Experiments:
[1] = biological target: Peroxisome proliferator-activated receptor gamma (Homo sapiens) (UniProt P37231); assay: qHTS assay for small molecule agonists of peroxisome proliferator-activated receptor gamma signaling (AID 588536; active = well fitted curve in the direction sought with a large enough effect in the signal ratio, with a control signal flat, not every such curve was filed as active; the % refers to the signal ratio;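 also: 0% = DMSO basal wells and 100% = rosiglitazone at 2 µM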)
How it was run: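 Ratiometric blue/green fluorescence (405 nm excitation; 460 and 530 nm emission) from CCF4-loaded HEK293 reporter cells serves as signal. Exposure to test compounds lasts 16 h at 37 C in medium containing 1% charcoal/dextran-treated serum.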

[2] = qHTS assay for small molecule agonists of retinoid X receptor alpha signaling (AID 588544; calls by dose curve;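 as to activation: 0% = DMSO basal wells and 100% = reference agonist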); conditions: HEK293T RXRa-UAS-bla, beta-lactamase reporter, 18 h; 530 nm emission
[3] = biological target: Retinoic acid receptor RXR-alpha (Homo sapiens) (UniProt P19793); assay: as above
[4] = biological target: Thyroid hormone receptor beta (Homo sapiens) (UniProt P10828); assay: qHTS assay for small molecule agonists of thyroid hormone receptor beta signaling (AID 588545; calls by dose curve;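 also: 0% = DMSO only and 100% = 10 nM T3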)
How it was run: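 Beta-lactamase reporter activity under TR response element control is measured in HEK 293 cells after 18 hrs compound exposure. Signal is ratiometric CCF4 fluorescence, 460/530 nm.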

[5] = qHTS assay for small molecule antagonists of retinoid X receptor alpha signaling (AID 588546; active = well fitted inhibition curve with a large enough effect in the signal ratio, with a control signal flat, not every such curve was filed as active; the % refers to the signal ratio;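 also: cells stimulated with 9-cis-retinoic acid as agonist; % is scaled to controls: 0 for no effect and ±100 for the full control effect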); conditions: HEK293T RXRa-UAS-bla, beta-lactamase ratio, antagonist mode; measured here: W530 green channel, cytotoxicity proxy
How it was run: (§1)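 Beta-lactamase reporter inhibition, read as CCF4 fluorescence ratio (ex 405, em 460/530 nm) after 2 h at RT. HEK293T UAS-bla cells, 2500/well, were stimulated with 9-cis-RA at 500 or 100 nM final alongside test compound for 18 h at 37 C.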

[6] = biological target: Retinoic acid receptor RXR-alpha (Homo sapiens) (UniProt P19793); assay: as above; conditions: HEK293T RXRa-UAS-bla, beta-lactamase ratio, antagonist mode
How it was run: as §1

[7] = biological target: Thyroid hormone receptor beta (Homo sapiens) (UniProt P10828); assay: qHTS assay for small molecule antagonists of thyroid hormone receptor beta signaling (AID 588547; active = well fitted inhibition curve with a large enough effect in the signal ratio, with a control signal flat, not every such curve was filed as active; the % refers to the signal ratio;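 also: cells stimulated with 0.4 nM T3 agonist during compound exposure; series mostly up to about 77 µM; % is scaled to controls: 0 for no effect and ±100 for the full control effect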); conditions: TR-UAS-bla HEK293, beta-lactamase ratio, antagonist mode, 18 h
How it was run: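 TR-UAS-bla GripTite HEK293 cells in 2% charcoal/dextran FBS medium were preincubated 4 h at 37 C, given compound (0.59 nM to 92 uM) plus 0.4 nM T3 (final) for 18 h, then CCF4 for 2 h at RT; Hill fit gave IC50.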

[8] = biological target: Voltage-gated inwardly rectifying potassium channel KCNH2 (Homo sapiens) (UniProt Q12809); assay: qHTS Assay for Small Molecule Inhibitors of the Human hERG Channel Activity (AID 588834);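 also: top concentration of the series differs between compounds; % is scaled to controls: 0 for no effect and ±100 for the full control effect; lower thallium flux fluorescence means stronger hERG block; nearly all actives have a fitted effect of over 50% in size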
How it was run: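 Blockade is seen as reduced FluxOR thallium-flux fluorescence in U2OS cells expressing hERG from a BacMam construct, in Opti-MEM with 2% FCS. Concentration-response data fitted to the Hill equation for AC50.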

[9] = qHTS assay for small molecule activators of the p53 signaling pathway (AID 651743; active = well fitted activation curve with a large enough effect in the signal ratio, not every such curve was filed as active; the % refers to the signal ratio; also: series mostly up to about 92 µM; % of control where 0% means no effect); conditions: HCT-116 p53RE-bla, beta-lactamase FRET ratio, 16 h; activation: stronger effect = higher value
How it was run: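 p53RE-bla HCT-116 cells with a stably integrated beta-lactamase reporter under p53 response elements were plated, rested 5 hours at 37 C/5% CO2, then exposed to compounds in DMSO for 16 hours at 37 C. LiveBLAzer B/G FRET substrate was read after 2 hours at room temperature.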

[10] = qHTS assay for small molecule activators of the nuclear factor-kappa B (NF-kB) signaling pathway (AID 651749; active = well fitted activation curve with a large enough effect in the signal ratio; the % refers to the signal ratio; also: series mostly up to about 77 µM; % of control where 0% means no effect); conditions: NF-kB-bla ME-180 cells, beta-lactamase FRET ratio, 16 h; stronger effect = higher value
How it was run: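 ME-180 cells stably carrying a beta-lactamase reporter under an NF-kB response element were exposed to compound or DMSO vehicle for 16 hr at 37C, 5% CO2. Pathway activation was read by FRET, since reporter expression disrupts FRET.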

[11] = qHTS assay for small molecule disruptors of the mitochondrial membrane potential - 1 hr assay (AID 651754; calls by dose curve; also: potency is read from the fitted curve at half-maximal effect; nearly all actives have a fitted effect of over 35% in size)
How it was run: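 HepG2 cells, attached overnight at 37C, were exposed to compound or DMSO vehicle for 1 hr at 37C, 5% CO2, then stained with Mito-MPS dye for 30 min. Red aggregate versus green monomer fluorescence reports membrane potential.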

[12] = qHTS assay for small molecule disruptors of the mitochondrial membrane potential - 5 hr assay (AID 651755; calls by dose curve; also: potency is read from the fitted curve at half-maximal effect; nearly all actives have a fitted effect of over 40% in size)
How it was run: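 HepG2 cells, attached overnight at 37C, were exposed to compound or DMSO for 5 hr at 37C, 5% CO2. Mito-MPS dye was then added for 30 min, and fluorescence read at 490/535 nm (monomers) and 540/590 nm (aggregates).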

[13] = biological target: Tumor necrosis factor (Homo sapiens) (UniProt P01375); assay: qHTS assay to identify small molecules that stimulate Tumor Necrosis Factor-alpha (TNF-alpha) secretion (AID 651757; active = well fitted curve in the direction sought with a large enough effect in the signal ratio; the % refers to the signal ratio; also: 0% is about no effect)
How it was run: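 THP-1 cells were exposed to compounds for 17 hrs at 37 C, after which secreted TNF-alpha was measured by homogeneous HTRF (TR-FRET) using cryptate- and XL665-labeled anti-TNF-alpha antibodies, read after 3 hr at room temperature.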

[14] = qHTS assay for environmental chemicals that activate the Aryl hydrocarbon Receptor (AhR) signaling pathway (AID 651777); conditions: 1A2-DRE human hepatoma cells, luciferase, 24 h; activation: stronger effect = higher value; also: potency is read from the fitted curve at half-maximal effect; nearly all actives have a fitted effect of over 15% in size
How it was run: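 Reporter gene assay: hepatoma cells with DRE/CYP1A2-luciferase, 24 hr compound incubation at 37 C, 5% CO2, luminescence after One-Glo (30 min, RT).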

[15] = biological target: Peroxisome proliferator-activated receptor alpha (Homo sapiens) (UniProt Q07869); assay: qHTS assay for small molecule agonists of the peroxisome proliferator-activated receptor alpha (PPARalpha) signaling pathway (AID 651778); conditions: PathHunter PPARalpha complementation, chemiluminescence, 6 h; stronger effect = higher value; also: % of control where 0% means no effect
How it was run: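 Cells plated at 2,000/well and held overnight at 37 C, 5% CO2, then compound added by pin tool for 6 hr; after PathHunter detection reagent and 60 min at room temperature, chemiluminescence from enzyme complementation was read.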

[16] = biological target: Nuclear receptor ROR-gamma (Homo sapiens) (UniProt P51449); assay: qHTS assay for small molecule antagonists of the retinoid-related orphan receptor gamma (ROR-gamma) signaling pathway (AID 651802); also: series mostly up to about 92 µM; % is scaled to controls: 0 for no effect and ±100 for the full control effect; nearly all actives have a fitted effect of over 60% in size
How it was run: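 CHO cells carrying TET-inducible ROR-gamma and an ROR response element–luciferase reporter were exposed to compound, then induced with doxycycline. After 16hr at 37C, luminescence was read; lower signal indicates antagonism.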

[17] = qHTS assay for small molecule antagonists of the retinoid-related orphan receptor gamma (ROR-gamma) signaling pathway - cell viability counter screen (AID 720652; active = well fitted curve in the direction sought with a large enough effect in the repeat runs; an effect the other way counts as inactive or inconclusive;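 also: series mostly up to about 92 µM; compound exposure lasted 16 hr before ATP read; % is scaled to controls: 0 for no effect and ±100 for the full control effect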)
How it was run: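 Counter screen in CHO cells carrying TET-inducible ROR-gamma and an ROR response element-luciferase reporter; cells plated 5 hr, compound pinned, doxycycline added, then 16 hr at 37 C. Viability read as intracellular ATP by CellTiter-Glo luminescence.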

[18] = qHTS assay for small molecule agonists of the antioxidant response element (ARE) signaling pathway measured by Nrf2-dependant transcriptional activity - cell viability counter screen (AID 720653; active = well fitted curve in the direction sought with a large enough effect in the repeat runs; an effect the other way counts as inactive or inconclusive; also: % is scaled to controls: 0 for no effect and ±100 for the full control effect); conditions: ARE-bla HepG2 viability, CellTiter-Glo ATP luminescence, 16 h; stronger effect = lower value
How it was run: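 ARE-bla HepG2 cells (2,000/well) rested 5 hrs at 37C/5% CO2, then exposed to compounds in DMSO for 16 hrs. Viability was read in the same wells as intracellular ATP by luminescence, 30 min at room temperature after reagent addition.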

[19] = qHTS assay for cell viability of HEK293 cells (AID 743288); conditions: ATP luminescence (CellTiter-Glo), 18 h, stronger effect = lower value; also: % is scaled to controls: 0 for no effect and ±100 for the full control effect; nearly all actives have a fitted effect of over 50% in size
How it was run: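 Luminescent ATP quantitation served as the viability read-out. Cells (parental HEK293, 2,000/well) received compounds after at least 5 h at 37 C and were exposed for 18 h before a 30 min room-temperature reagent step.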

[20] = qHTS assay for cell viability of the p53RE-bla HCT-116 cell line (AID 743292); also: % is scaled to controls: 0 for no effect and ±100 for the full control effect; nearly all actives have a fitted effect of over 55% in size
How it was run: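 ATP-based luminescence, 16 h compound exposure at 37 C, p53RE-bla HCT-116 cells at 4,000/well.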

[21] = biological target: Calcium and integrin-binding protein 1 (Homo sapiens) (UniProt Q99828); assay: Primary qHTS for Identification of Calcium Integrin Binding Protein 1 (CIB1) Competitor (AID 1508620)
How it was run: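 Fluorescence polarization competition: CIB1-GST (1 uM final) preincubated with compound 15 min at room temperature, then FITC-labeled alphaIIb peptide (100 nM final) added for another 15 min. Polarization read at Ex 480/Em 540.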

Chain of Retinoic acid receptor RXR-alpha (Homo sapiens) (P19793 whole entry, looked up): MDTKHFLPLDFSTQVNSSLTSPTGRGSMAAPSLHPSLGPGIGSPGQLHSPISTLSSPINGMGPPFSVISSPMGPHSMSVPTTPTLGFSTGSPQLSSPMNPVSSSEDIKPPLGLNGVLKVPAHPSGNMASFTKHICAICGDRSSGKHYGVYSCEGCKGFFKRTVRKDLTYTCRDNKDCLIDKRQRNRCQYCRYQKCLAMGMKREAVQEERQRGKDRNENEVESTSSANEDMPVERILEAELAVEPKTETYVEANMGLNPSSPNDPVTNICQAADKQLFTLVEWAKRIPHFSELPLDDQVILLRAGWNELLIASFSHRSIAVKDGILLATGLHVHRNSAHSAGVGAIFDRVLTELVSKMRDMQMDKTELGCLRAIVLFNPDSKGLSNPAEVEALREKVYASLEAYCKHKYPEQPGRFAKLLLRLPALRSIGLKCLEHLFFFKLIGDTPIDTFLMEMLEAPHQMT
Chain of Thyroid hormone receptor beta (Homo sapiens) (P10828 whole entry, looked up): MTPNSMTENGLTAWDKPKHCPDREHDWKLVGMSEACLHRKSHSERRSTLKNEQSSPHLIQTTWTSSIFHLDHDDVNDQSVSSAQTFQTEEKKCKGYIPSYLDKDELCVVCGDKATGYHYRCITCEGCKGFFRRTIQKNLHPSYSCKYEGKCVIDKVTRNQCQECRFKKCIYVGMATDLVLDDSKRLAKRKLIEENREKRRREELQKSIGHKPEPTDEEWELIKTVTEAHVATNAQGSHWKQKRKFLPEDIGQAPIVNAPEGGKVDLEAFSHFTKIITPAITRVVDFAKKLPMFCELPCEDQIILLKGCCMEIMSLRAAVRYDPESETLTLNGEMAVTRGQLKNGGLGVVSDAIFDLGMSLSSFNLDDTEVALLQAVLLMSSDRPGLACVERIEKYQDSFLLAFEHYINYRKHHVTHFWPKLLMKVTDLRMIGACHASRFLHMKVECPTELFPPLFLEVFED
Chain of Voltage-gated inwardly rectifying potassium channel KCNH2 (Homo sapiens) (Q12809 whole entry, looked up): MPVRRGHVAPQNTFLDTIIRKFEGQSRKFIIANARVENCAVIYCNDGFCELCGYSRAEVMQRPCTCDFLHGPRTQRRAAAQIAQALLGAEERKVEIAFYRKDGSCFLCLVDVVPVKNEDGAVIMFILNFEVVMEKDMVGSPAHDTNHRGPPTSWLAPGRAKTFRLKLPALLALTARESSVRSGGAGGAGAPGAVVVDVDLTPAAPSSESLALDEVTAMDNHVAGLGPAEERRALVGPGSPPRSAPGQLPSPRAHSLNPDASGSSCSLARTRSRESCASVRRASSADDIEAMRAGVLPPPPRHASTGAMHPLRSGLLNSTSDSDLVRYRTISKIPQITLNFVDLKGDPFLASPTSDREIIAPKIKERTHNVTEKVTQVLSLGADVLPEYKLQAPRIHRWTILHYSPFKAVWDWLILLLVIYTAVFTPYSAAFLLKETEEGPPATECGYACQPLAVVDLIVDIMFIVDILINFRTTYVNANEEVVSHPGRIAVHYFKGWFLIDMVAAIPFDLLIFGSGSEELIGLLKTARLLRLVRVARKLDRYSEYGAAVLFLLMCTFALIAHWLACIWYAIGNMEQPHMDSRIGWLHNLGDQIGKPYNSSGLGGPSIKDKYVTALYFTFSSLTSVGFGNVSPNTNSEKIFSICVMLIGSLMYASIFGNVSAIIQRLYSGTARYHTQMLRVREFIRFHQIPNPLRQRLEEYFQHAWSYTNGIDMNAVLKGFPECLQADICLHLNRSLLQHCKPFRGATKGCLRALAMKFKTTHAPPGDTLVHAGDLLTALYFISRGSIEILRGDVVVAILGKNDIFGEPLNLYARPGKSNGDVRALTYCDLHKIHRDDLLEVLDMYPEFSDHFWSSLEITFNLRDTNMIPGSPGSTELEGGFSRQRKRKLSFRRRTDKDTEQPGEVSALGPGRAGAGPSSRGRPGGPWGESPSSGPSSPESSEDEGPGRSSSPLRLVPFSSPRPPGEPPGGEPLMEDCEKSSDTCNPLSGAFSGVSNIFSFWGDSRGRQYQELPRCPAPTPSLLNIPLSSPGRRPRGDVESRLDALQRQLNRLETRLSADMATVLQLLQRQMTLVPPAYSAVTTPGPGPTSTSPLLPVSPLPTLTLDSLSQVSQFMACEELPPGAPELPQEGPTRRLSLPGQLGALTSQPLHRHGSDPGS
Chain of Calcium and integrin-binding protein 1 (Homo sapiens) (Q99828 whole entry, looked up): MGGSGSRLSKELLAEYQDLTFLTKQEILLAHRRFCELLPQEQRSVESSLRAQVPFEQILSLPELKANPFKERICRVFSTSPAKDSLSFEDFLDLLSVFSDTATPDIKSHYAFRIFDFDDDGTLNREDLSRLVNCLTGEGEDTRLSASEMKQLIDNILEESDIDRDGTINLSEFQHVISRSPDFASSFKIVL
Chain of Peroxisome proliferator-activated receptor alpha (Homo sapiens) (Q07869 whole entry, looked up): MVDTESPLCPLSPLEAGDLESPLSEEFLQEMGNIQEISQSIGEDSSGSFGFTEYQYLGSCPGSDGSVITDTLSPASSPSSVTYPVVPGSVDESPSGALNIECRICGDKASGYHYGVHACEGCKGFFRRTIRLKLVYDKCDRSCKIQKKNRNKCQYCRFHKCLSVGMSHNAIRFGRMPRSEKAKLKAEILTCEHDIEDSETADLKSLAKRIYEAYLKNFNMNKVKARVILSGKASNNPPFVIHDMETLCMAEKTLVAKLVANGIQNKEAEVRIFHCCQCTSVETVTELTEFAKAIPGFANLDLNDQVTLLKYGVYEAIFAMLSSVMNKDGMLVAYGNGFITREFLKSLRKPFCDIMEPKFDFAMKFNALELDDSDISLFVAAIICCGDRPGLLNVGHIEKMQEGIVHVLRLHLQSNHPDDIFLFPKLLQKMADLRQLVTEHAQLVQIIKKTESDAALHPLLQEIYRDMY
Chain of Peroxisome proliferator-activated receptor gamma (Homo sapiens) (P37231 whole entry, looked up): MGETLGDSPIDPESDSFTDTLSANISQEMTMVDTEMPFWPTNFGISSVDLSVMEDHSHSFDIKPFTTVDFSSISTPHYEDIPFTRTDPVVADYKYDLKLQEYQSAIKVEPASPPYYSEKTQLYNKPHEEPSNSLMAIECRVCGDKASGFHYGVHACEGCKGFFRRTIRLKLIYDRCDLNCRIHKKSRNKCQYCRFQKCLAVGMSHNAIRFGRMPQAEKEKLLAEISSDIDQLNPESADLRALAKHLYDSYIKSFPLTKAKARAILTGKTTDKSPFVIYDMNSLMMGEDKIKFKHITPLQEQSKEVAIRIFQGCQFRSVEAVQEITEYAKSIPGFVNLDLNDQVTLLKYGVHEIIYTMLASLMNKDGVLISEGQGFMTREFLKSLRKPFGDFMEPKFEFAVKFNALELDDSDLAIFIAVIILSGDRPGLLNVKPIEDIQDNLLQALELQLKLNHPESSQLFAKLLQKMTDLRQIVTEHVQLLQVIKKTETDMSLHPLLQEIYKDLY
Chain of Nuclear receptor ROR-gamma (Homo sapiens) (P51449 whole entry, looked up): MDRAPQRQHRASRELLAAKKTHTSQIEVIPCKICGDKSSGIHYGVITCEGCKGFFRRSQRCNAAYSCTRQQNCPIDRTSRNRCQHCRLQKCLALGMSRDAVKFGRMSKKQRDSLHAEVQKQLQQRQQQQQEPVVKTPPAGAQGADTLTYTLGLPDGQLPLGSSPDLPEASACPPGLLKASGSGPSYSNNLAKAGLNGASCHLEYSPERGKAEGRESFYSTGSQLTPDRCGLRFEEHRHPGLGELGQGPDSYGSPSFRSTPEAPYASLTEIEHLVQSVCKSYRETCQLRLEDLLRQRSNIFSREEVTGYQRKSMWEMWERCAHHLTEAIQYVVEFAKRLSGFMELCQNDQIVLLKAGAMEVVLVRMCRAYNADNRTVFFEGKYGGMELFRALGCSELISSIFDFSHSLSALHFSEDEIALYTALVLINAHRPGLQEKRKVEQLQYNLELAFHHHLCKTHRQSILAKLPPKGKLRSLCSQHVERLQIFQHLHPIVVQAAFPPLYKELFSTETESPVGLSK
Chain of Tumor necrosis factor (Homo sapiens) (P01375 whole entry, looked up): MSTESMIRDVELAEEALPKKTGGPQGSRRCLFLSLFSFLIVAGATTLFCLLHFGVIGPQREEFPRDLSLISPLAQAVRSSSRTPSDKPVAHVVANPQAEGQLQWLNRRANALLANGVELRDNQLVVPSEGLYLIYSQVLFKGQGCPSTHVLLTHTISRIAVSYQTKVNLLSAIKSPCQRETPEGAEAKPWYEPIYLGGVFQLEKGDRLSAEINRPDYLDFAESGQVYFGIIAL

O=C(Nc1ccccc1)Nc1ccccc1
-6.23%: max response [2]
active: Potency [11] 10.6 µM | Potency [12] 13.3 µM | Potency [14] 12.6 µM
inactive: outcome [1] | outcome [3] | outcome [4] | max response [6] -1.03% | activity change % (negative = inhibition) [7] -2.58% | Potency [8] | activation [9] -2.22% | activation [10] 0.321% | Potency [13] | max response [15] -3.47% | outcome [16] | outcome [17] | max response [18] -0.927% | max response [19] -16.1% | Potency [20] | Potency [21]
-7.85%: max response [5]
